HIF-2a inh = HIF-2a inhibition; hit rate 0.72% among 360,000; inhibition, % at 18.8 µM; AID 624352; 786-0 RCC cells HIF-2a reporter, luciferase luminescence, overnight;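 active means inhibition of the luminescence signal of 40% or more relative to plate controls, in a single-dose primary screen at 18.75 µM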
CF NFkB block = cystic fibrosis NF-kB activation inhibition; inhibition, % at 5 µM; AID 588850; KKLEB NF-kB-GFP reporter, PAF-induced, GFP fluorescence overnight; hit rate 0.86% among 360,000;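 active means at least 50% inhibition at 5 µM, scaled per plate between neutral and stimulator controls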;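 further: PAF is a Pseudomonas aeruginosa culture filtrate used as stimulus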
TRPM1 prom inh = reduces MITF-dependent TRPM1 promoter luciferase signal | inhibition, % at 12.5 µM | AID 488899 | SK-MEL-5 TRPM1 promoter luciferase, 24 h | hit rate 0.83% among 330,000;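 active means mean inhibition across replicates of 60% or more, whatever share of single replicates reaches that level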
Shn3 inh set2 = reduces Shn3 3'UTR luciferase signal in osteoblasts; Clone20 osteoblast Shn3 3'UTR firefly luciferase, 24 h; inhibition, % at 12.5 µM; hit rate 0.52% among 360,000;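 active means mean inhibition of at least 75% with every replicate also reaching 75%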
Peg3 prom inh = reduces Peg3 promoter-driven luciferase expression in HeLa | HeLa PEG-Prom luciferase reporter, luminescence, overnight | inhibition, % at 20 µM | hit rate 1.7% among 360,000 | AID 588405;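 active means inhibition of at least 50% at 20 µM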
KKLEB cytotox = counter-screen for CF NF-kB inhibitors: cytotoxicity; hit rate 0.36% among 360,000; KKLEB CF airway cells viability, ATPlite luminescence, overnight; active compounds read low; cells stimulated with P. aeruginosa culture filtrate; activity change (cytotoxicity), % at 5 µM;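 active means corrected activity change at or below -50% at 5 µM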
Hits are given with their value; – = inactive; · = not tested or not shown. Most compounds without a hit are left out; they make up all but 2.7% or so of the library.

SMILES	HIF-2a inh	CF NFkB block	TRPM1 prom inh	Shn3 inh set2	Peg3 prom inh	KKLEB cytotox
Cc1ccc(NC(=O)/C(C#N)=C/c2cn(CC(=O)NCc3ccco3)c3ccccc23)cc1C	–	–	–	–	–	–
COc1ccc(N2C(=O)CC(Sc3nnc(-c4ccccc4)o3)C2=O)cc1 (configuration not stated)	–	–	–	–	85	–
Oc1ccccc1C=NNC(=S)Nc1ccc(F)cc1	–	–	–	90.1	–	–
Cc1ccc2c(c1)sc(=NC(=O)c1cccs1)n2C	–	–	–	–	–	-65.5
O=[N+]([O-])c1cccc2c(N3CCCC3)ccnc12	–	–	81	–	–	–
COC(=O)c1c(-c2ccsc2)sc2ccc(-c3cc(OC)c(OC)c(OC)c3)cc12	–	–	–	–	–	–
CCN(CC)CCCNC(=S)N1CCN(c2nc(-c3ccc(F)cc3)cs2)CC1	–	–	–	–	71	–
COc1ccc(-n2c(C(C)n3nc(C)c([N+](=O)[O-])c3C)n[nH]c2=S)cc1 (configuration not stated)	–	–	–	–	–	–
CCc1ccc(-c2cc(C(F)(F)F)n3nc(C(=O)Nc4cnn(Cc5ccc(C)cc5)c4)cc3n2)s1	–	–	–	91	–	–
CC(C)CN(C(=O)COC(=O)c1cnc(Cl)c(Cl)c1)c1c(N)n(Cc2ccccc2)c(=O)[nH]c1=O	–	–	–	–	85	–
O=C(NS(=O)(=O)N1CCCC1)C1=C(N2CCCC2)COC1=O	–	–	–	–	–	–
Nc1ncnc2oc(-c3ccco3)c(-c3ccco3)c12	–	53	–	–	–	–
COc1ccc(Cl)cc1N1CCN(CCNC(=O)Nc2ccccc2C)CC1	–	–	–	–	51	–
CC1CC(C)C[N+](=C2C=C(N3CCCC3)CC(C)(C)C2)C1 (configuration not stated)	–	–	70	89	–	–
Cc1ccc(C(=O)NCCNc2nc3cc(C)c(C)cc3cc2C)cc1	–	–	–	–	61	–
CSc1ncc(Cl)c(C(=O)Nc2nnc(SC/C=C/c3ccccc3)s2)n1	–	–	–	–	–	–
CN(CC(=O)Nc1ccc(Cl)c(Cl)c1)CC(=O)N1CCc2ccccc21	–	–	·	–	–	–
C/C(Cl)=C\Cn1c(NCCc2ccccc2)nc2c1c(=O)n(C)c(=O)n2C	–	–	–	88	–	–
COc1cc(CSc2nnnn2-c2ccc(C)cc2)cc(OC)c1OC	–	–	–	90	–	–
COC(=O)[C@]1(Cc2ccccc2)N[C@H](CN(C)C(=O)COc2ccccc2)[C@@H]2C(=O)N(Cc3ccccc3)C(=O)[C@@H]21	–	–	–	–	–	–
CCCCC(=O)OCC(=O)C1(O)Cc2c(O)c3c(c(O)c2C(OC2CC(NC(=O)C(F)(F)F)C(O)C(C)O2)C1)C(=O)c1c(OC)cccc1C3=O (configuration not stated)	–	–	61.4	–	74.3	–
Cc1cccc(N2CCN(C(=O)c3ccc(CS(=O)(=O)c4ccccc4C)o3)CC2C)c1 (configuration not stated)	–	53	–	–	52	–
CC(C)N(Cc1nnc(-c2ccccc2Cl)o1)C(=O)COc1cccc(Cl)c1	–	–	·	–	–	–
COc1cccc(CNC(=O)c2cc(S(=O)(=O)N3CCOCC3)ccc2N2CCCC2)c1	–	–	–	–	–	–
Cc1cc(C)n(CCC(=O)N/N=C/c2ccc(O)cc2)n1	–	–	–	–	–	–
SMILES	HIF-2a inh	CF NFkB block	TRPM1 prom inh	Shn3 inh set2	Peg3 prom inh	KKLEB cytotox
CCOCCCN(C(=O)CNC(=O)c1ccco1)C(C(=O)NC1CCCC1)c1cccc(OC)c1 (configuration not stated)	–	–	–	–	–	–
CCn1cc(C(=O)NCCCN2CCC(C)CC2)c(=O)c2cc(S(=O)(=O)N(C)C3CCCCC3)ccc21	–	–	–	–	–	–
Cn1c(=N)n(CC(=O)c2ccc(Br)s2)c2ccccc21	–	–	–	–	–	–
COc1ccc(C2C(C#N)=C(N)Oc3cc(O)ccc32)cc1Cl (configuration not stated)	–	–	–	–	–	–
COc1ccccc1N1CCN(C(=O)C2CCCN(S(=O)(=O)c3ccc4c(c3)CCCN4C(C)=O)C2)CC1 (configuration not stated)	–	–	–	87	–	–
O=C(c1cccs1)N1CCN(C(=O)c2cccs2)C1=S	–	–	–	–	99	–
O=C(COC(=O)c1ccccc1)NCc1ccco1	–	–	–	–	–	-93.5
O=C(NC(c1ccc(Cl)cc1)c1cnccn1)C1CCN(CCOc2ccc(F)cc2)CC1 (configuration not stated)	–	–	·	–	–	–
COc1cc(N=Nc2cccc(S(N)(=O)=O)c2)c2ccccc2c1N	–	–	74	–	–	–
CCOc1cc(CNCCCN2CCOCC2)cc(Br)c1OCC(=O)Nc1cccc(C(F)(F)F)c1	–	–	74	–	68	–
CC(C)N(CC(=O)Nc1ccc(Cl)cc1C(F)(F)F)C(=O)CCl	–	–	–	–	65	–
COC(=O)c1nn(-c2ccc(OC)cc2)c(=O)cc1O	–	–	–	–	–	–
COc1ccc(N2CC(NS(=O)(=O)c3ccc(F)cc3)CC2=O)cc1 (configuration not stated)	–	–	–	–	–	–
COc1ccc(C2=Nn3c([n+](C)c4ccccc43)SC2)cc1	–	–	–	–	–	–
Cc1ccc(-n2c(O)c(C=Nc3ccc4c(c3)OCO4)c3ccccc3c2=O)cc1C	–	–	–	–	–	–
CCOC(=O)[C@]12CCC=C1N(Cc1ccc(Cl)cc1Cl)C(=O)[C@H](CC(=O)NCC13CC4CC(CC(C4)C1)C3)C2	–	·	·	·	·	·
CC(C)NC(=O)N(C)C[C@H]1Oc2c(NC(=O)Nc3ccccc3)cccc2C(=O)N([C@H](C)CO)C[C@@H]1C	–	–	–	–	–	–
CC(C)C(NC(=O)c1ccc(C(C)(C)C)cc1)C(=O)NCC1(N(C)C)CCCCC1 (configuration not stated)	–	–	–	–	–	–
COc1cccc(/C=N/NC(=O)c2cccc([N+](=O)[O-])c2)c1OS(=O)(=O)c1ccccc1	–	–	–	–	–	–
CC(C)C[C@@H](CN1CCC[C@@H]1CN1C(=S)NC[C@@H]1Cc1ccc(O)cc1)N1C[C@H](Cc2ccc(O)cc2)N(CCc2ccccc2)C1=S	–	–	·	–	77.7	–
Nc1c(C(=O)Nc2ccc(S(=O)(=O)N3CCCC3)cc2)sc2nc3cc4c(cc3cc12)CCC4	–	–	–	–	–	–
COc1cc(CN2CCCC(N3CCN(c4ccccc4C)CC3)C2)ccc1O (configuration not stated)	–	–	–	–	–	–

Bioassay records from PubChem.
